In PubChem BioAssay (EPA / NIEHS):
“And” between values parts separate entries of the source, which are not always exact repeats. Equal entries are not always repeated. Records with an inconclusive call do not appear. More than one record can exist for a structure, and the calls need not agree. The source made the active and inactive calls. The calls were made as follows: active = hit-call score of the fitted dose curve at least 0.9, where 1 is the maximum; inconclusive = response in the unintended direction; inactive = score below 0.9.

Columns and labels:
[1] = TOX21_p53_BLA_p2_viability: Viability Assessment in the Tox21 HCT-116 p53 Agonism Beta-lactamase Assay, Phase 2 (AID 2283591);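 also: compound exposure lasted 16 h at 37 °C; actives lower the ATP signal meaning cytotoxicity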
Summary of the method: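 Cytotoxicity readout: CellTiter-Glo ATP luminescence, 30 min at room temperature, after the beta-lactamase read. Cells were HCT116 exposed 16 h at 37C to compounds pin-transferred at 217-fold dilution from DMSO stocks.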

[2] = target: Cellular tumor antigen p53 (Homo sapiens) (UniProt P04637); assay: TOX21_p53_BLA_p2_ratio: Tox21 HCT-116 p53 Agonism Beta-lactamase Assay, Ratio, Phase 2 (AID 2283592)
Sequence of Cellular tumor antigen p53 (Homo sapiens) (P04637 whole entry, looked up): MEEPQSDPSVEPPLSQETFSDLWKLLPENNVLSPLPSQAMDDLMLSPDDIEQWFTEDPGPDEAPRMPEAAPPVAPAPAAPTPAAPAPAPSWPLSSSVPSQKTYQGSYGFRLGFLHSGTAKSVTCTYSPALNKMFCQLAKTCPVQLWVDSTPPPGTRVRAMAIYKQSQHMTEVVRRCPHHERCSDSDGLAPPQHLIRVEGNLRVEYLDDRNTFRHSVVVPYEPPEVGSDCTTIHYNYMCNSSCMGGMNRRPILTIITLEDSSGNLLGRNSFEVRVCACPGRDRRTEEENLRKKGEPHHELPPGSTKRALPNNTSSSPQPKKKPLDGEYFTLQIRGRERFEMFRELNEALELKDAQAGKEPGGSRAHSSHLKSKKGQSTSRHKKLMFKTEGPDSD
Summary of the method: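 DMSO-normalized, positive-direction endpoint derived from the 460 nm/530 nm FRET ratio in HCT116 p53 beta-lactamase reporter cells exposed 16 h at 37C and loaded with CCF4-AM for 2 h.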

[3] = target: Cellular tumor antigen p53 (Homo sapiens) (UniProt P04637); assay: TOX21_p53_BLA_p3_ratio: Tox21 HCT-116 p53 Agonism Beta-lactamase Assay, Ratio, Phase 3 (AID 2283596)
Summary of the method: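 Cells were seeded at 4000/well, rested 5 h at 37C, then dosed with DMSO compound solutions (217-fold dilution) for 16 h. CCF4-AM substrate was loaded for 2 h at room temperature, and the 460/530 nm emission ratio was fitted for gain of signal versus DMSO.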

[4] = TOX21_p53_BLA_p4_viability: Viability Assessment in the Tox21 HCT-116 p53 Agonism Beta-lactamase Assay, Phase 4 (AID 2283597);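 also: hits lower the luminescence signal meaning cytotoxicity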
Summary of the method: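 In this multiplexed secondary endpoint, HCT116 cells (4000 per well, compound at 5 h, 16 h treatment) received CellTiter-Glo after the beta-lactamase read. Luminescence after 30 min RT reflects ATP, and falling signal marks cytotoxicity.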

[5] = target: Cellular tumor antigen p53 (Homo sapiens) (UniProt P04637); assay: TOX21_p53_BLA_p5_ratio: Tox21 HCT-116 p53 Agonism Beta-lactamase Assay, Ratio, Phase 5 (AID 2283599)
Summary of the method: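 Beta-lactamase reporter ratio (blue 460 nm over green 530 nm, 405 nm excitation) after 2 h CCF4-AM loading, in HCT-116 cells exposed 16 h at 37 C to compounds pinned at 217-fold dilution. Increases relative to DMSO baseline scored.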

[6] = target: Cellular tumor antigen p53 (Homo sapiens) (UniProt P04637); assay: TOX21_p53_BLA_p4_ratio: Tox21 HCT-116 p53 Agonism Beta-lactamase Assay, Ratio, Phase 4 (AID 2283601)
Summary of the method: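 Signal is the blue/green (460nm/530nm) ratio of cleaved versus uncleaved CCF4-AM substrate, read after 2 h substrate loading. Cells were HCT116 carrying the p53-responsive beta-lactamase reporter, dosed 16 h at 37C, 5% CO2; CellTiter-Glo measured in parallel.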

[7] = TOX21_p53_BLA_p5_viability: Viability Assessment in the Tox21 HCT-116 p53 Agonism Beta-lactamase Assay, Phase 5 (AID 2283600)
Summary of the method: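 Here cell health was gauged by ATP levels in wells holding 4000 cells, each treated 16 h with DMSO-delivered compounds at 217-fold dilution; reduced luminescence marked toxicity.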

[8] = TOX21_p53_BLA_p3_viability: Viability Assessment in the Tox21 HCT-116 p53 Agonism Beta-lactamase Assay, Phase 3 (AID 2283593);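 also: cells exposed to compound for 16 h before reading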
Summary of the method: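 Cellular ATP was quantified by CellTiter-Glo luminescence, read after 30 min at room temperature. Beforehand, HCT116 cells (4000/well) received compound 5 h post-seeding, 217-fold diluted from DMSO, then incubated 16 h at 37C.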

[9] = ATG_XTT_Cytotoxicity: Cytotoxicity Assessment in the Attagene TRANS-FACTORIAL HepG2 Assay (AID 2283584)
Summary of the method: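 24 h chemical exposure of reporter-transfected HepG2; XTT signal loss vs DMSO indicates cytotoxicity.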

COP(=S)(OC)Oc1c(Cl)cc(C)cc1Cl
outcome [1]: inactive | outcome [2]: inactive | outcome [3]: inactive | outcome [4]: inactive | outcome [5]: inactive | outcome [6]: inactive

NNC(=S)NN
outcome [1]: inactive | outcome [2]: inactive | outcome [3]: inactive | outcome [4]: inactive | outcome [5]: inactive | outcome [6]: inactive

CC(C)OC(=S)S
outcome [1]: inactive | outcome [2]: inactive | outcome [3]: inactive | outcome [4]: inactive | outcome [5]: inactive | outcome [7]: inactive

CC(C)c1ccc(CO)cc1
outcome [1]: inactive | outcome [2]: inactive | outcome [8]: inactive | outcome [3]: inactive | outcome [4]: inactive | outcome [5]: inactive | outcome [7]: inactive | outcome [6]: inactive

ClCCBr
outcome [1]: inactive | outcome [2]: inactive | outcome [3]: inactive | outcome [4]: inactive | outcome [5]: inactive | outcome [7]: inactive | outcome [6]: inactive

ClCc1cccnc1
outcome [1]: inactive | outcome [2]: inactive | outcome [3]: inactive | outcome [5]: inactive | outcome [7]: inactive

Cl/C=C/Cl
outcome [9]: inactive | outcome [2]: inactive | outcome [8]: inactive | outcome [3]: inactive | outcome [7]: inactive | outcome [6]: inactive

O=C(OC1CCCCC1)c1ccccc1C(=O)OC1CCCCC1
outcome [1]: inactive | outcome [2]: inactive | outcome [8]: inactive | outcome [4]: inactive | outcome [5]: inactive | outcome [7]: inactive

COc1ccc(C(O)(c2cncnc2)C2CC2)cc1 (configuration not stated)
outcome [3]: inactive | outcome [7]: inactive | outcome [6]: inactive

O=[N+]([O-])c1ccc2c3c(cccc13)CC2
outcome [9]: inactive | outcome [2]: inactive | outcome [8]: inactive | outcome [3]: inactive | outcome [5]: inactive | outcome [6]: inactive

CCOP(=O)(CN(CCO)CCO)OCC
outcome [9]: inactive | outcome [2]: inactive | outcome [4]: inactive

O=C(Cc1ccccc1)c1ccccc1
outcome [1]: inactive | outcome [2]: inactive | outcome [3]: inactive | outcome [5]: inactive | outcome [6]: inactive

COc1cc(OC)nc(NC(=O)NS(=O)(=O)c2ncccc2C(=O)N(C)C)n1
outcome [2]: inactive | outcome [3]: inactive | outcome [4]: inactive | outcome [5]: inactive | outcome [7]: inactive | outcome [6]: inactive

CCOP(OCC)OCC
outcome [2]: inactive | outcome [8]: inactive | outcome [3]: inactive | outcome [4]: inactive | outcome [5]: inactive | outcome [6]: inactive

CCCCCCCCCCCCCCCC[n+]1ccccc1
AC50 [1]: 48.8 µM (active) and 69.6 µM (active) | outcome [1]: inactive | AC50 [3]: 36.1 µM (active) and 53.2 µM (active) | outcome [3]: inactive | AC50 [4]: 66.5 µM (active) [middle of 4 runs] | AC50 [5]: 71.7 µM (active) [middle of 4 runs] | AC50 [7]: 62.7 µM (active) and 84.3 µM (active) and 80.2 µM (active) | outcome [7]: inactive | AC50 [6]: 67.7 µM (active) [middle of 4 runs]

c1ccc(N=NNc2ccccc2)cc1
outcome [1]: inactive | outcome [2]: inactive | outcome [8]: inactive | outcome [3]: inactive | outcome [4]: inactive | outcome [5]: inactive | outcome [7]: inactive | outcome [6]: inactive

COP(=O)(OC)O/C(=C\Cl)c1cc(Cl)c(Cl)cc1Cl
outcome [9]: inactive | outcome [2]: inactive | outcome [3]: inactive | outcome [4]: inactive | outcome [5]: inactive | outcome [6]: inactive

P.[In]
outcome [1]: inactive | outcome [8]: inactive | outcome [3]: inactive | outcome [4]: inactive | outcome [5]: inactive | outcome [7]: inactive | outcome [6]: inactive

O=C(NCO)NCO
outcome [9]: inactive | outcome [3]: inactive | outcome [4]: inactive | outcome [7]: inactive | outcome [6]: inactive

NC(=O)CF
outcome [1]: inactive | outcome [2]: inactive | outcome [3]: inactive | outcome [4]: inactive

CCCCP(CCCC)CCCC
outcome [1]: inactive | outcome [2]: inactive | outcome [8]: inactive | outcome [3]: inactive | outcome [4]: inactive | outcome [7]: inactive | outcome [6]: inactive

N#CN=C(N)N
outcome [1]: inactive | outcome [2]: inactive | outcome [3]: inactive | outcome [4]: inactive | outcome [5]: inactive | outcome [7]: inactive | outcome [6]: inactive

NN=C(N)N
outcome [2]: inactive | outcome [3]: inactive | outcome [5]: inactive | outcome [6]: inactive

Nc1cccc2ccccc12
outcome [9]: inactive | outcome [1]: inactive | outcome [3]: inactive | outcome [4]: inactive | outcome [5]: inactive | outcome [6]: inactive

COP(=S)(OC)Oc1ccc(Sc2ccc(OP(=S)(OC)OC)cc2)cc1
outcome [1]: inactive | outcome [2]: inactive | outcome [8]: inactive | outcome [3]: inactive | outcome [4]: inactive | outcome [5]: inactive | outcome [7]: inactive | outcome [6]: inactive

CCC[CH2][Sn]([Cl])([Cl])[Cl]
outcome [1]: inactive | outcome [2]: inactive | outcome [3]: inactive | outcome [5]: inactive | outcome [7]: inactive | outcome [6]: inactive

COP(=S)(OC)Oc1cc(Cl)c(Cl)cc1Cl
outcome [1]: inactive | outcome [2]: inactive | outcome [8]: inactive | outcome [3]: inactive | outcome [4]: inactive | outcome [5]: inactive | outcome [7]: inactive | outcome [6]: inactive

Nc1ccc(N=Nc2ccc(-c3ccc(N=Nc4c(S(=O)(=O)O)cc5cc(S(=O)(=O)O)c(N=Nc6ccccc6)c(O)c5c4N)cc3)cc2)c(N)c1
outcome [2]: inactive | outcome [8]: inactive | outcome [3]: inactive | outcome [4]: inactive | outcome [5]: inactive | outcome [6]: inactive

COc1ccccc1OC
outcome [9]: inactive | outcome [2]: inactive | outcome [3]: inactive | outcome [4]: inactive | outcome [5]: inactive | outcome [6]: inactive

OCc1ccco1
outcome [9]: inactive | outcome [2]: inactive | outcome [8]: inactive | outcome [3]: inactive | outcome [7]: inactive | outcome [6]: inactive

COP(=S)(OC)Oc1cc(Cl)c(Br)cc1Cl
outcome [1]: inactive | AC50 [2]: 70.1 µM (active) | AC50 [3]: 46.8 µM (active) | outcome [4]: inactive | outcome [5]: inactive | AC50 [6]: 79.6 µM (active)

CC(=O)C(Cl)C(=O)N(C)C (configuration not stated)
outcome [9]: inactive | outcome [2]: inactive | outcome [3]: inactive | outcome [4]: inactive | outcome [5]: inactive | outcome [7]: inactive | outcome [6]: inactive

[O-][Cl+2]([O-])O
outcome [9]: inactive | outcome [2]: inactive | outcome [8]: inactive | outcome [3]: inactive | outcome [4]: inactive | outcome [5]: inactive | outcome [7]: inactive | outcome [6]: inactive

COC(=O)Cc1ccccc1
outcome [9]: inactive | outcome [3]: inactive | outcome [6]: inactive

OCC(O)CCl (configuration not stated)
outcome [2]: inactive | outcome [3]: inactive | outcome [4]: inactive | outcome [5]: inactive | outcome [7]: inactive | outcome [6]: inactive
